# Measured values from PubChem BioAssay (NCATS).
# A number with no mark means an inactive call. Records with an inconclusive call do not appear. Entries that show only a call come without a potency. Calls of active or inactive are those of the source. The call rests on the fitted dose curve; in most records, active means well fitted curve in the direction sought with a large enough effect; inconclusive means small, poorly fitted or top-dose-only effect, or another doubt; inactive means no such curve, though single readings can be large; an effect the other way counts as inactive or inconclusive.
# Key:
# [1] = molecular target: Glutathione peroxidase 1 (Homo sapiens) (UniProt P07203); test: Primary qHTS Assay for Inhibitors of Recombinant Selenoprotein Glutathione Peroxidase 1 (GPX1) (AID 1845191); further: nearly all actives have a fitted effect of over 65% in size
# Chain of Glutathione peroxidase 1 (Homo sapiens) (P07203 whole entry, looked up): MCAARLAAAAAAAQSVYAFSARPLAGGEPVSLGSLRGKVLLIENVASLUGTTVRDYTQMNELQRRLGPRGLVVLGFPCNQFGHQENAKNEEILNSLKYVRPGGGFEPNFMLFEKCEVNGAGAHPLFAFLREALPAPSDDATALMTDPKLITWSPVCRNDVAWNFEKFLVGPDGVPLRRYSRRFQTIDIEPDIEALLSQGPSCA
# Method in brief: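 Recombinant GPX1 (10 nM final) was preincubated with compound for 30 min at room temperature, then reacted with 1 mM GSH, 0.5 mM CHP, 0.5 mM NADPH and 100 nM glutathione reductase; NADPH fluorescence (340/450 nm) was read at 0 and 15 min.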
# [2] = molecular target: Phospholipid hydroperoxide glutathione peroxidase GPX4 (Homo sapiens) (UniProt P36969); test: Primary qHTS Assay for Inhibitors of Recombinant Selenoprotein Glutathione Peroxidase 4 (GPX4) (AID 1845192); further: nearly all actives have a fitted effect of over 65% in size; on activity change, negative = inhibition: series mostly up to about 50 µM
# Chain of Phospholipid hydroperoxide glutathione peroxidase GPX4 (Homo sapiens) (P36969 whole entry, looked up): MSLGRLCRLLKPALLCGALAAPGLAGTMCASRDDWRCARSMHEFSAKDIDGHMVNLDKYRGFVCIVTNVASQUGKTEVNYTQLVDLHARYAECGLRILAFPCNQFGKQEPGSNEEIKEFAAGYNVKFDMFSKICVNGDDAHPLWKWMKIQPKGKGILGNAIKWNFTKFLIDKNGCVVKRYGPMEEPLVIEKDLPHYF
# Method in brief: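 GR-coupled readout: 100 nM GR, 1 mM GSH, 0.5 mM NADPH; NADPH fluorescence (ex 340/em 450 nm) read at t=0 and after 15 min RT. GPX4 200 nM, preincubated 30 min with compound; substrate 0.5 mM CHP.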
# [3] = molecular target: Luciferin 4-monooxygenase (Photinus pyralis) (UniProt P08659); test: Primary firefly luciferase (FLuc) qHTS assay for identification of artifact compounds. (AID 1845220); further: nearly all actives have a fitted effect of over 60% in size; further: potency means the concentration at half of the fitted maximal effect; on activity change, negative = inhibition: series mostly up to about 54 µM
# Method in brief: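 In this counter-screen for luciferase artifacts, test compounds met substrate (10 uM each luciferin and ATP) before 10 nM enzyme started the reaction. Light output was measured 5 min later.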
# [4] = Primary fluorescence-based thiol-reactive (MSTI) qHTS assay for identification of artifact compounds. (AID 1845221); further: nearly all actives have a fitted effect of over 65% in size; further: potency means the concentration at half of the fitted maximal effect;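 on activity change, negative = thiol reactive: series mostly up to about 54 µM; thiol-reactive compounds lower the probe fluorescence signal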
# Method in brief: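 In PBS pH 7.4 with 2% DMSO, each compound met 4 uM MSTI for one hour at ambient temperature, shielded from light, before fluorescence detection.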
# [5] = test system: Nanoluciferase (engineered Oplophorus gracilirostris luciferase); test: Primary Nanoluciferase (NLuc) qHTS assay for identification of artifact compounds. (AID 1845222);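 further: NLuc secreted into diluted conditioned medium of S16 cells; series mostly up to about 54 µM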
# Method in brief: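 Using secreted nanoluciferase in S16 culture medium (0.22 um filtered, 1:55 dilution), compounds were preincubated 15 min at RT. Signal was generated with Nano-Glo reagent (1:100) over 5 min.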
smiles,measurement,setting,value
C/C(=C/C=C\C=C\Cc1cnco1)[C@@H](O)C(C)(C)C(N)=O,Potency,[1],inactive
same,Potency,[2],inactive
same,Potency,[3],inactive
same,Potency,[4],inactive
same,Potency,[5],inactive
CC(=O)O[C@@H]1CC2C(C)(C)C(=O)C=C[C@]2(C)C2CC[C@@]3(C)[C@H](c4ccoc4)OC(=O)[C@H]4O[C@]43[C@@]21C (stereo not given in full),Potency,[1],inactive
same,Potency,[2],inactive
same,Potency,[3],inactive
same,Potency,[4],inactive
same,Potency,[5],inactive
CCC/C=C/C(=O)O[C@H]1CC(C)(C)CC2[C@@]13[C@H](O)C[C@]1(C)[C@@]2(CCC2[C@@]4(C)CC[C@H](O[C@@H]5O[C@H](C(=O)O)[C@@H](O)[C@H](O[C@@H]6O[C@H](CO)[C@H](O)[C@H](O)[C@H]6O[C@@H]6O[C@@H](C)[C@H](O)[C@@H](O)[C@H]6O[C@@H]6OC[C@](O)(CO)[C@H]6O)[C@H]5O[C@@H]5O[C@H](CO)[C@H](O)[C@H](O)[C@H]5O)C(C)(C)C4CC[C@]21C)O[C@H]3O (stereo not given in full),outcome,[1],inactive [at 9.52 µM]
same,"activity change, negative = inhibition",[2],-7.28% [at 9.73 µM]
same,"activity change, negative = inhibition",[3],0.937% [at 11.6 µM]
same,"activity change, negative = thiol reactive",[4],163% [at 11.5 µM]
same,"activity, negative = inhibition",[5],2.33% [at 11.6 µM]
Cn1ccc(NC(=O)c2cc(Oc3ccc(C(=O)N4CCC4)c(F)c3)c3c(c2)OC(C)(C)C3)n1,Potency,[1],inactive
same,Potency,[2],inactive
same,Potency,[3],inactive
same,Potency,[4],inactive
same,Potency,[5],inactive
CNC(=O)COC(=O)N1CCC(CCc2ccc(Cl)cc2)CC1,Potency,[1],inactive
same,Potency,[2],inactive
same,Potency,[3],inactive
same,Potency,[4],inactive
same,Potency,[5],inactive
CNc1ccc([N+](=O)[O-])c(Nc2ccc3[nH]ncc3c2)n1,Potency,[1],inactive
same,Potency,[2],inactive
same,Potency,[3],inactive
same,Potency,[4],4.74 µM (active)
same,Potency,[5],inactive
CC1(C)CC[C@]2(C(=O)O)CC[C@]3(C)C(=CCC4[C@@]5(C)C[C@@H](O)[C@H](O)[C@@](C)(CO)C5CC[C@]43C)[C@@H]2[C@@H]1O (stereo not given in full),Potency,[1],inactive
same,Potency,[2],inactive
same,Potency,[3],inactive
same,Potency,[4],10.3 µM (active)
same,Potency,[5],inactive
COc1ccc(CCc2nc3cc(-c4c(C)noc4C)ccc3n2CC(C)N2CCOCC2)cc1Cl (stereo not given),Potency,[1],inactive
same,Potency,[2],inactive
same,Potency,[3],inactive
same,Potency,[4],inactive
same,Potency,[5],inactive
CO[C@@H]1CC(OC2CCC3(C)C(CCC45CCC(C6=CC(=O)OC6)C(C)(CCC43)C5=O)C2)O[C@H](C)[C@@H]1O[C@@H]1O[C@H](CO[C@@H]2O[C@H](CO)[C@@H](O)[C@H](O)[C@H]2O)[C@@H](O)[C@H](O)[C@H]1O (stereo not given in full),Potency,[1],inactive
same,Potency,[2],inactive
same,"activity change, negative = inhibition",[3],-4.2% [at 11.6 µM]
same,"activity change, negative = thiol reactive",[4],-1.23% [at 11.5 µM]
same,"activity, negative = inhibition",[5],-1.95% [at 11.6 µM]
CC(C)(O)C1Cc2c(ccc(C(=O)CCc3ccccc3)c2O)O1 (stereo not given),Potency,[1],inactive
same,Potency,[2],inactive
same,Potency,[3],0.294 µM (active)
same,Potency,[4],inactive
same,Potency,[5],inactive
C[C@H](Nc1cc2c(-c3ccc4c(c3)OCO4)noc2cn1)c1ccccc1,Potency,[1],inactive
same,Potency,[2],inactive
same,Potency,[3],inactive
same,Potency,[4],inactive
same,Potency,[5],inactive
CC(=O)c1c(C)cc2cccc(O)c2c1O[C@@H]1O[C@H](CO)[C@@H](O)[C@H](O)[C@H]1O,Potency,[1],inactive
same,Potency,[2],inactive
same,Potency,[3],inactive
same,Potency,[4],5.21 µM (active)
same,Potency,[5],inactive
CN1CCC(c2cn(C)c3ccc(OS(=O)(=O)c4c(F)cccc4F)cc23)CC1,Potency,[1],inactive
same,Potency,[2],inactive
same,Potency,[3],inactive
same,Potency,[4],inactive
same,Potency,[5],inactive
CC(=O)O[C@H]1CC(C)(C)CC2[C@]13CO[C@@]21CCC2[C@@]4(C)CC[C@H](O[C@@H]5OC[C@H](O[C@@H]6O[C@H](CO)[C@@H](O)[C@H](O)[C@H]6O[C@@H]6OC[C@@H](O)[C@H](O)[C@H]6O)[C@H](O)[C@H]5O[C@@H]5O[C@H](CO)[C@@H](O)[C@H](O)[C@H]5O)[C@@](C)(CO)C4CC[C@@]2(C)[C@]1(C)C[C@H]3O (stereo not given in full),Potency,[1],inactive
same,Potency,[2],inactive
same,outcome,[3],inactive [at 11.6 µM]
same,"activity change, negative = thiol reactive",[4],28.4% [at 11.5 µM]
same,"activity, negative = inhibition",[5],2.37% [at 11.6 µM]
CCCOc1ccc(CCc2nc3cc(-c4c(C)noc4C)ccc3n2CCN2CCOCC2)cc1,Potency,[1],inactive
same,Potency,[2],inactive
same,Potency,[3],inactive
same,Potency,[4],inactive
same,Potency,[5],inactive
CC1(C)CC[C@]23CO[C@@]4(CCC5[C@@]6(C)CC[C@H](O[C@@H]7OC[C@H](O[C@@H]8O[C@H](CO)[C@@H](O)[C@H](O)[C@H]8O[C@@H]8OC[C@@H](O)[C@H](O)[C@H]8O)[C@H](O)[C@H]7O[C@@H]7O[C@H](CO)[C@@H](O)[C@H](O)[C@H]7O)[C@@](C)(CO)C6CC[C@@]5(C)[C@]4(C)C[C@H]2O)[C@@H]3C1 (stereo not given in full),Potency,[1],inactive
same,Potency,[2],inactive
same,outcome,[3],inactive [at 11.6 µM]
same,"activity change, negative = thiol reactive",[4],317% [at 11.5 µM]
same,"activity, negative = inhibition",[5],3.72% [at 11.6 µM]
O=C1COC2(CCN(S(=O)(=O)c3ccc(-c4ccc5cccnc5c4)cc3)CC2)CN1C1CC1,Potency,[1],inactive
same,Potency,[2],inactive
same,Potency,[3],inactive
same,Potency,[4],inactive
same,Potency,[5],inactive
COc1ccc(NC(=O)c2ccc(-c3ccc(C(=N)N)cc3C)cc2)cc1N1CCN(C)CC1,Potency,[1],inactive
same,Potency,[2],inactive
same,Potency,[3],inactive
same,Potency,[4],inactive
same,Potency,[5],inactive
COC(=O)C1=COC(O[C@@H]2O[C@H](CO[C@@H]3O[C@H](COC(=O)/C=C\c4ccc(O)cc4)[C@@H](O)[C@H](O)[C@H]3O)[C@@H](O)[C@H](O)[C@H]2O)C2C(CO)=CCC12 (stereo not given in full),Potency,[1],inactive
same,Potency,[2],inactive
same,Potency,[3],inactive
same,Potency,[4],inactive
same,Potency,[5],inactive
CNCCN1CCC(c2cc(CN(C)C(=O)c3cccc(Oc4ccccc4)c3)ccn2)CC1,Potency,[1],inactive
same,Potency,[2],inactive
same,Potency,[3],inactive
same,Potency,[4],inactive
same,Potency,[5],inactive
C/C=C/CCC1Cc2cc(O)c(CCCC)c(O)c2C(=O)O1 (stereo not given),Potency,[1],inactive
same,Potency,[2],inactive
same,Potency,[3],inactive
same,Potency,[4],inactive
same,Potency,[5],inactive
